According to the supplement of paper PMC13380429:

System: Vero E6 infected with SARS-CoV-2
Assay: inhibition of SARS-CoV-2 cytopathic effect; higher = more antiviral protection, active = above 15
Details: 48 h

Measured: inhibition of SARS-CoV-2 cytopathic effect

CC(=O)C(=Cc1cc(O)c(O)c([N+](=O)[O-])c1)C(C)=O [nitecapone]
inactive: 1 nM -1.48% | 8.33 nM 2.97% | 100 nM 1.47% | 833.33 nM -1.89% | 10000 nM -6.91%

NC[C@H]1O[C@H](O[C@H]2[C@H](O)[C@@H](O[C@H]3O[C@H](CO)[C@@H](O)[C@H](N)[C@H]3O)[C@H](N)C[C@@H]2N)[C@H](O)[C@@H](O)[C@@H]1O [kanamycin]
inactive: 1 nM 1.47% | 8.33 nM 2.23% | 100 nM 2.41% | 833.33 nM 3.53% | 10000 nM -0.06%

CC(/C=C/C(=O)NO)=C\[C@@H](C)C(=O)c1ccc(N(C)C)cc1 [trichostatin-a]
inactive: 1 nM -3.04% | 8.33 nM -7.12% | 100 nM -16% | 833.33 nM -31% | 10000 nM -31.1%

CO[C@H]1CC[C@@H](C(=O)c2ccc3nc4c(cc3c2)CCCO4)CC1
inactive: 1 nM -1.37% | 8.33 nM 0.02% | 100 nM -1.45% | 833.33 nM -0.98% | 10000 nM -2.81%

CCN(CC)CCOc1ccc(Cc2ccccc2)cc1
inactive: 1 nM -2.21% | 8.33 nM -0.5% | 100 nM -4.41% | 833.33 nM 0.19% | 10000 nM -0.76%

COc1cc(CCc2cc(NC(=O)c3ccc(N4CC(C)NC(C)C4)cc3)n[nH]2)cc(OC)c1 (stereo not given)
inactive: 1 nM -1.78% | 8.33 nM 1.81% | 100 nM 1.04% | 833.33 nM -1.56% | 10000 nM -1.21%

CCOc1ccccc1-n1c(C(C)N2CCN(C(=O)COc3ccc(Cl)cc3)CC2)nc2ccccc2c1=O (stereo not given) [erastin]
inactive: 1 nM -2.42% | 8.33 nM -0.63% | 100 nM -0.86% | 833.33 nM -2.74% | 10000 nM 7.21%
